# G9a block – inhibitors of human histone lysine methyltransferase G9a. G9a H3K9 monomethylation, AlphaScreen, 2 h. AID 504332. Q96KQ7. Potency, µM (titrated, usually from 102 µM), without a hit: top-dose activity, negative = inhibition, usual class: inhibitors. actives 8.8% (n = 350,000); note: potency is the fitted concentration of half-maximal effect; nearly all actives have a fitted effect of over 75% in size
# Target sequence (Q96KQ7 913-1193 limits assumed): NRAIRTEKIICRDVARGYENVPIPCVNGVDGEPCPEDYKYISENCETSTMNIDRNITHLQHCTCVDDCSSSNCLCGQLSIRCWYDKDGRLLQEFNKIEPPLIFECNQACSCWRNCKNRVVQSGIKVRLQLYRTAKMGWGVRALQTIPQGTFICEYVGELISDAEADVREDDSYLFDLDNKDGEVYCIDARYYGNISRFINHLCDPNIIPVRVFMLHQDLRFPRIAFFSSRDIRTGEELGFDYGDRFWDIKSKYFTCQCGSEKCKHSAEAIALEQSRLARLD
#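 Step 1: enzyme (final 20 nM) with compound, 15 min RT. Step 2: substrate peptide 500 nM and SAM 20 uM, 2 h RT. Step 3: anti-H3K9me1 antibody and AlphaScreen beads, 10 min, then plate read.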
# Tau ThT inhib – inhibitors of human tau fibril formation, thioflavin T binding | recombinant tau K18 P301L, heparin-induced fibrillization, ThT fluorescence | Potency, µM (series often up to 57.4 µM), for inactives: top-dose activity, negative = inhibition, usual class: inhibitors | actives 2.1% (n = 270,000) | P10636; note: potency is the fitted concentration of half-maximal effect; nearly all actives have a fitted effect of over 55% in size
# Target sequence (P10636 561-689 P618L limits assumed): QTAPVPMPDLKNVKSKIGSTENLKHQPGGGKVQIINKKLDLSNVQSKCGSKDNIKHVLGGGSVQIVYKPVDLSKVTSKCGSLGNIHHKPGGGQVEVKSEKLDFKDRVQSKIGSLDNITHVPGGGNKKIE
#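 Heparin-induced fibrillization of the P301L-mutant K18 repeat-domain fragment of human tau was followed by ThT binding in quantitative high-throughput format.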
# Sfp inh – inhibitors of Bacillus subtilis Sfp phosphopantetheinyl transferase; Q9F4F7; Biochemical Sfp PPTase activity, qHTS; Potency, µM, without a hit: largest response in the series, negative = inhibition, most hits filed as inhibitors; actives 3.5% (n = 310,000);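 note: the enzyme is Sfp with the accession as filed and its product quenches rhodamine fluorescence; potency is the fitted concentration of half-maximal effect; 0% = enzyme reaction without inhibitor and -100% = no enzyme wells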
#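 Reaction rates are the 30-min fluorescence difference (ex 525, em 598 nm) in wells containing 15 nM Sfp, 5 uM rhodamine-CoA and 12.5 uM BHQ-2-YbbR at pH 7.6 with 10 mM MgCl2.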
# Tau fluor cs – counter-screen for tau fibril formation inhibitors; actives 0.93% (n = 280,000); tau K18 P301L (four-repeat tau fragment) Alexa594 fluorescence, heparin fibrillization; Potency, µM (highest dose often 57.7 µM), without a hit: top-dose activity change, negative = decrease; note: potency is the fitted concentration of half-maximal effect; nearly all actives have a fitted effect of over 55% in size
#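 Human K18 P301L tau (15 uM unlabeled plus 0.24 uM Alexa 594-labeled, final) in 100 mM sodium acetate pH 7 was mixed with compound and 20 uM heparin and incubated 6 hr at 37 C.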
# Tau fibril FP – tau fibrillization inhibition (FP); P10636; K18 P301L tau heparin fibrillization, Alexa594 FP, 6 h; Potency, µM (top dose mostly 57.7 µM), without a hit: at the top dose activity, negative = inhibition, most hits filed as inhibitors; actives 0.39% (n = 280,000); note: potency is the fitted concentration of half-maximal effect; nearly all actives have a fitted effect of over 55% in size
#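 Steps: dispense K18 P301L tau (15 uM plus 0.24 uM Alexa 594 tracer, final) in pH 7 sodium acetate; add compound; add heparin (20 uM final); incubate 6 hr, 37 C; add ThT (30 uM final); after 1 hr ambient, read FP.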
# FBPA coupling cs – counter-screen for Giardia aldolase inhibitors: coupling enzyme system. coupling enzyme system counterscreen, AmpLite Red fluorescence. activity change, negative = inhibition, % at 58.2 µM, hits read low. actives 0.67% (n = 290,000); in the data active = activity change below about -30%
#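 Fluorescence at 525 nm excitation and 598 nm emission measured inhibition of the coupled detection system without aldolase. Compounds (at 57.5 uM final) were preincubated 10 min at room temperature with coupling enzyme reagent before a 20 min substrate/AmpLite Red step.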
# * marks the source's active call; other numbers are inactive results; u = inconclusive; x = no result given; ! = repeats disagree; [ ] = another dose, or the depositor's remark. This is a sample that favours compounds with a hit; in the whole collection about 11% have one here. Unless noted, calls come from the whole dose curve; as a rule, active = well fitted curve in the direction sought with a large enough effect; inconclusive = small, poorly fitted or top-dose-only effect, or another doubt; inactive = no such curve, though single readings can be large; an effect the other way counts as inactive or inconclusive. Unless noted, % is set by controls: 0 for no effect and ±100 for the full control effect.
SMILES,G9a block,Tau ThT inhib,Sfp inh,Tau fluor cs,Tau fibril FP,FBPA coupling cs
CN(C)CCCN(C(=O)c1ccc(Cl)s1)c1nc2cc3c(cc2s1)OCO3,u,x,-0.6%,x,x,-4.3
COc1ccc(C2C(C#N)=C(N)OC(C(C)(C)C)=C2C#N)cc1OC (centres undefined),20.1%,u,5.5%,-6.8%,-13.2%,-36.7*
Cc1ccc(-c2nn3c(-c4ccco4)nnc3c3ccccc23)cc1S(=O)(=O)NCC1CCCO1 (centres undefined),20µM*,-7.0%,50.1µM*,2.2%,0.3%,-0.6
Cc1ccc2occ(-c3cc(-c4ccccc4)nc4c3COc3ccccc3-4)c(=O)c2c1,17.9%[59 µM],2.0%,x,-4.9%,-19.6%,x
CCOC(=O)c1ccc(NC(=O)c2nc[nH]c2C(=O)N[C@@H](CC(C)C)C(=O)OC(C)(C)C)cc1,3.5%[12.7 µM],u,25.1%,u,u,-13.4
CN(C)S(=O)(=O)c1cccc(COC(=O)Cc2c(F)cccc2Cl)c1,94.5%,x,-5.6%,x,x,x
COc1cc(OC)cc(C(=O)Nc2ccn(C)n2)c1,8.2%[12.7 µM],x,x,x,x,x
Cc1ccc2c(c1)N(C(=O)N1CCC(C(=O)NC3CCCCCC3)CC1)CC(C)O2 (centres undefined),-0.4%[59 µM],u,x,10µM*[quencher],7.6%,x
COc1ccc(-c2cn(-c3ccccc3)c(=S)[nH]2)cc1OC,8.91µM*,x,u,x,x,2.7
COC(=O)c1cccc(Cn2c(Cl)c(/C=N/Nc3ccccc3C)sc2=O)c1,10µM*,u,56.2µM*,u,-9.6%,-1.2
COc1cc(S(=O)(=O)NCCN2CCOCC2)ccc1-n1cnnn1,7.94µM*,9.7%,u,9.5%,6.2%,1.5
Cc1ccc(C)c(N2CCN(c3nccn4nc(-c5ccc(Br)cc5)cc34)CC2)c1,-16.0%[59 µM],-8.9%,x,-14.1%,-13.7%,x
Cc1cccc(NC(=S)NNC(=O)c2ccccc2Br)c1,5.01µM*,-15.0%,-4.0%,-10.8%,4.6%,3.7
Cc1ccccc1CCNC(=O)c1ccc2c(c1)c(C)c(C)n2C,u,u,x,u,10.7%,x
O=C(CN1CCOCC1)NNC(=S)Nc1ccc(Cl)cc1,39.8µM*,0.5%,16.3%,3.1%,-1.2%,-3.6
COc1cccc(-c2nc(Oc3cccc(C)c3C)c3ccccc3n2)c1O,6.5%[59 µM],-3.3%,0.3%,-9.7%,-0.7%,2.3
O=C(OCc1nnc(-c2ccccc2)o1)c1ccc(Cl)cc1,x,u,-24.3%,-14.9%,-0.6%,1.1
Cc1c(Cl)cccc1NC(=O)CNC(=O)Cc1c[nH]c2ccccc12,15.5%[12.7 µM],x,x,x,x,x
CC(=O)OCC1=C(C(=O)O)N2C(=O)[C@@H](NC(=O)Cc3cccs3)[C@H]2SC1,7.52µM*!,u,u,-15.1%,u,-3.8
Cc1ccc(Sc2cc(NCCCO)c([N+](=O)[O-])c3nonc23)cc1,50.1µM*,x,-24.1%,-30.8%,-15.8%,-22.7
COc1ccc(-c2nc(-c3cccc(C)c3)nc(N3CCN(C)CC3)c2C#N)cc1,79.4µM*,-6.9%,10.9%,-11.7%,-2.1%,2.3
Cc1nn(-c2ccccc2)c2c1N(CC(=O)NCc1ccc(N(C)C)cc1)C(=O)CS2,-25.3%[59 µM],u,x,-26.5%,-1.3%,x
CNC(=O)COC(=O)/C=C/c1cn(-c2ccccc2)nc1-c1ccc(C)o1,x,-20.3%,50.1µM*,u,u,0.7
O=C(CSc1nc(-c2ccccc2)cs1)NC(=O)NCc1ccco1,6.1%[59 µM],12.0%,u,3.0%,-0.9%,-2.6
O=C(Nc1ccc(F)cc1)c1cccnc1Oc1ccccc1,5.9%,x,15.9%,x,x,-0.7
SMILES,G9a block,Tau ThT inhib,Sfp inh,Tau fluor cs,Tau fibril FP,FBPA coupling cs
COCCNC(=O)/C(C#N)=C/c1cccc(/C=C(\C#N)C(=O)NCCOC)c1,-8.9%[59 µM],0.2%,20µM*,8.1%,5.6%,1.0
CC(=O)OCC1=C(C(=O)O)N2C(=O)C(NC(=O)c3ccc(COc4c(C)cccc4Cl)o3)C2SC1 (centres undefined),44.7µM*,u,63.1µM*,-7.1%,-12.8%,-0.4
Cn1ccnc1SCC(=O)Nc1sccc1C#N,-0.8%,u,79.4µM*,-12.2%,1.1%,3.8
C=C1c2cccc(O)c2C(O)=C2C(=O)[C@]3(O)C(O)=C(C(N)=O)C(=O)C(N(C)C)C3C(O)C12 (some centres undefined),u,u,-45.2%,-19.6%,-4.9%,-5.4
NC(C(=O)O)c1nn[nH]n1 (centres undefined),x,x,-6.5%,x,x,2.3
CSc1ccccc1C(=O)Nc1cc2c(cc1C(=O)O)OCCCO2,2.82µM*,x,4.4%,x,x,9.2
COCCN(C(=O)COC(=O)Cc1coc2cc3c(cc12)CCC3)c1c(N)n(Cc2ccccc2)c(=O)[nH]c1=O,39.8µM*,x,x,x,x,x
CCOC(=O)C1(C)/C(=N/Nc2ccccc2OC)C(=O)C(=O)N1c1ccccc1 (centres undefined),4.47µM*,15.8µM*,-23.1%,-15.3%,-11.5%,-6.6
CC(C)(C)c1cc(NCc2ccccn2)n2ncc(-c3ccccc3)c2n1,81.3%,u,29.0%,10µM*[quencher],11.3%,-5.6
Cc1cc(Cl)ccc1NC(=O)COC(=O)c1cc([N+](=O)[O-])ccc1N1CCOCC1,56.2µM*,x,x,x,x,x
CCc1ccccc1NC(=O)Cc1ccc(-n2c(C)nc3cccnc32)cc1,1.8%[59 µM],1.6%,x,-0.4%,-2.2%,x
Cc1ccc(CNC(=O)c2ccc(CN3CC(=O)N4CCCCC4C3=O)cc2)cc1 (centres undefined),-13.6%[59 µM],-5.8%,x,-4.5%,1.5%,x
O=C1C(=O)N(Cc2cccnc2)C(c2ccc(Br)cc2)/C1=C(\O)c1ccc2c(c1)OCCO2 (centres undefined),10.2%[59 µM],x,18.5%,x,x,20.6
O=C1OCC(CO)(CO)N=C1NNc1ccccc1Cl,5.62µM*,-17.5%,-18.3%,-6.2%,-3.2%,0.2
CC(C)(C)N1C(=O)[C@H]2[C@H]3[C@H](O)[C@H](O)C/C(=N/NC(=O)OCc4ccccc4)[C@H]3CC[C@@H]2C1=O,x,-3.0%[11.5 µM],5.8%,-4.1%[11.6 µM],3.2%[11.6 µM],-0.5
Cc1[nH]c2ccc(Br)cc2c(=S)c1C/C=C/Cl,35.5µM*,u,10.2%,u,13.1%,1.1
Cc1ccc(N2C(=O)CC(Sc3ccccc3C(=O)O)C2=O)cc1 (centres undefined),u,u,u,-6.3%,-0.2%,3.7
Cc1cc(NN)nc(Cc2ccccc2)n1,18.4%,x,50.1µM*,x,x,0.3

# Compound activity as filed in PubChem BioAssay.
